PubChem BioAssay (NCI)
This is part of a sample that, as a whole, favours compounds with a hit. Of some 79,000 tested, about 15% had one in any assay. Cut-off read from the data, not from the text of the source: active = growth inhibition above about 70%; inactive = the rest.

Experiments:
[1] = NCI Yeast Anticancer Drug Screen. Data for the rad50 strain (AID 155);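 note: 0% = growth of vehicle-only cultures of the same strain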; conditions: S. cerevisiae rad50 strain growth inhibition; at 50.0 µM; stronger effect = higher value
In short: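 Readout: growth inhibition relative to vehicle-treated cultures. Compound exposure was carried out in a genetically defined yeast strain deficient in DNA damage repair.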

[2] = NCI Yeast Anticancer Drug Screen. Data for the mec2-1 strain (AID 157); conditions: S. cerevisiae mec2-1 strain, at 50.0 µM, stronger effect = higher value
In short: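 Each compound was tested on mec2-1 yeast, a strain altered in DNA damage repair or cell cycle control. Growth inhibition is reported relative to vehicle.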

[3] = NCI Yeast Anticancer Drug Screen. Data for the mlh1 rad18 strain (AID 175); conditions: S. cerevisiae mlh1 rad18 strain growth inhibition; at 50.0 µM; stronger effect = higher value
In short: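 Inhibition values reflect reduced growth of mutant yeast versus vehicle-treated controls following compound exposure; the mutations affect DNA damage repair.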

Measured: growth inhibition

Cc1ccc(NC(=O)/C=C/C(=O)O)c(NC(=O)/C=C/C(=O)O)c1
inactive: [1] 4.8% | [2] -1.15% | [3] 28.8%

Cc1n[nH]c(=O)n(/N=C\c2c[nH]c3ccccc23)c1=O
inactive: [1] 0.2% | [2] -4.55% | [3] -1.55%

COC(=O)c1cc(NC(=O)CC(=O)c2cccc(N)c2)cc(C(=O)OC)c1
inactive: [1] -3.8% | [2] -12.8% | [3] 8.4%

CC(C)c1nc(-c2ccccc2)c(-c2ccccc2)[nH]1
inactive: [1] 43.2% | [2] 13.1% | [3] 54.7%

CCCCCCC(=O)CCCCCCCCCCCCC(=O)OC
inactive: [1] 2.3% | [2] -1.65% | [3] 12.7%

Cc1ccc(COC(=O)c2cccnc2)cc1
inactive: [1] -16.4% | [2] -18.6% | [3] 8.65%

C[Si]1(C)N[Si](C)(C)N[Si](C)(C)N1
inactive: [1] 13.2% | [2] -19.6% | [3] 2.3%

COc1cc(/C=N/N2C(=O)c3ccccc3C2=O)ccc1O
inactive: [1] 26.8% | [2] 8.1% | [3] 25.9%

S=C1SCN(Cc2ccccc2)CN1Cc1ccccc1
inactive: [1] -10.1% | [2] -26.1% | [3] -13.3%

CCn1c2[n+](c3ccccc31)CCC2
inactive: [1] -28.6% | [2] -35.2% | [3] 3.65%

C(=N\N=C\c1c[nH]c2ccccc12)/c1c[nH]c2ccccc12
inactive: [1] -21.6% | [2] -21.9% | [3] 0.25%

CCOc1ccc(NC(=O)C2CCC(C)(C(=O)O)C2(C)C)cc1 (centres undefined)
inactive: [1] -3.45% | [2] 0.35% | [3] -0.8%

CC(=O)C1=CCC2C3CC(C)=C4CC(O)CCC4(C)C3CCC12C (centres undefined)
inactive: [1] 24.9% | [2] -1.15% | [3] -2.95%

Cc1ccc(N2CCOC2=O)cc1N1CCOC1=O
inactive: [1] -8.3% | [2] -32.6% | [3] -10.7%

CCCCCCCCCCCCOc1ccc(C)cc1
inactive: [1] 5.45% | [2] -25% | [3] 5.3%

C/C=C(/C)N(C(C)=O)N(C(C)=O)c1ccc([N+](=O)[O-])cc1[N+](=O)[O-]
inactive: [1] 5.75% | [2] -18.2% | [3] -3.3%

CN(c1ccccc1Cl)S(C)(=O)=O
inactive: [1] -4.2% | [2] -42.6% | [3] -0.25%

O=C(O)c1ccccc1C(=O)NNC(=O)c1ccccc1C(=O)O
inactive: [1] 4.65% | [2] -5.3% | [3] -13.6%

Cn1/c(=N\N=C\C(=O)O)sc2ccccc21
inactive: [1] -6.1% | [2] -13.8% | [3] 10.1%

CCOC(=O)c1nc2cc(C)c(C)cc2[nH]c1=O
inactive: [1] 5.45% | [2] -5.4% | [3] -1.85%

CC(CN1CCCC1)C(O)(Cc1ccccc1)c1ccccc1 (centres undefined)
inactive: [1] -0.05% | [2] -2.7% | [3] -4.15%

O=C1Nc2ccccc2CCc2ccccc21
inactive: [1] -18.1% | [2] -34.3% | [3] -7.2%

Cc1cccc(C2NC(=O)c3ccccc3N2)c1 (centres undefined)
inactive: [1] 9.35% | [2] -15.8% | [3] 10.5%

COC(CN(C)CC(OC)OC)OC
inactive: [1] -8.75% | [2] -20.9% | [3] -11.8%

COc1ccc(-c2cc(=O)c3c(ccc4ccccc43)o2)cc1
inactive: [1] 21.6% | [2] 3.4% | [3] 7%

CCOc1ccc(N=c2ssc(SC)c2-c2ccccc2)cc1
inactive: [1] 3.4% | [2] -10.8% | [3] 20.5%

CCCOC(=O)C(=O)C(C#N)c1ccccc1 (centres undefined)
inactive: [1] 21.1% | [2] -0.35% | [3] 16.9%

C[Si](C)(CCl)N[Si](C)(C)CCl
inactive: [1] -23.6% | [2] -33.9% | [3] -6.1%
